Measured values taken from PubChem BioAssay.

experiment: growth suppression of yeast trafficking mutant, preliminary HTS, modulators of trafficking downstream of Golgi apparatus project, 1536-format plate, OD 615 nm (AID 637); settings: yeast transport mutant growth, absorbance 615 nm, 18 h; hits give high values; in the data active means inhibition above about 30%; inactive means the rest

inhibition, inactive:
COc1ccc(C2=CC(=O)OC3(CCCCC3)O2)cc1 7.42%, CCCCNC(=O)c1nnn(-c2ccccc2)c1N 2.3%, Cc1ccc(Nc2nc(Oc3ccc(=O)[nH]n3)nc(N(C)C)n2)cc1 1.94%, CN(C(=O)C1CCOC1)c1nnc(-c2cccnc2)s1 (stereo not drawn) 19.4%, NS(=O)(=O)c1cc2c(cc1Cl)NC=NS2(=O)=O 1%, COc1cccc(NC(=O)COC(=O)c2cccnc2)c1 4.35%, CCN=C1SC(CC(=O)Nc2ccccc2OCC)C(=O)N1CC (stereo not drawn) -2.74%, O=S(=O)(NC1CCCCC1NS(=O)(=O)c1ccc(F)cc1)c1ccc(F)cc1 (stereo not drawn) 6.07%, CCn1cnc2sc(C(=O)Nc3ccc4c(c3)OCO4)c(C)c2c1=O -5.27%, O=C1C2CCCN2C(c2ccccc2)N1c1ccc(Cl)cc1 (stereo not drawn) -5.82%, CNc1nnc(-c2cccc(N(C)C)c2)s1 7.38%, COC(=O)Cc1c(C)nc2nc[nH]n2c1=O -2.91%, CCC(c1nnc(SCC(=O)Nc2ccc(C(=O)Nc3ccccc3OC)cc2)o1)N(C)C (stereo not drawn) -2.18%, CC1Oc2ccccc2N(Cc2ccccc2Cl)C1=O (stereo not drawn) 2%, CCn1cc(C(=O)O)c(=O)c2ccc(C)nc21 -3.83%, COc1ccccc1NC(=O)Cc1noc(CSc2cc(C)c3ccccc3n2)n1 1.64%, CC(COc1ccccc1)N(CCCl)Cc1ccccc1 (stereo not drawn) -3.33%, O=C(c1cnc2sccn2c1=O)N1CCc2ccccc2C1 -4.36%
